{"source": "PubChem BioAssay (NCATS)", "note": "Values without a mark were called inactive. Inconclusive results are not listed. Entries that show only a call come without a potency. Active and inactive are the calls of the source. Calls come from the whole dose curve; as a rule, active = well fitted inhibition curve with a large enough effect; inconclusive = small, poorly fitted or top-dose-only effect; inactive = flat fitted curve, though single readings scatter."}
{"molecular_target": "Phospholipid hydroperoxide glutathione peroxidase GPX4 (Homo sapiens) (UniProt P36969)", "sequence (P36969 whole entry, looked up)": "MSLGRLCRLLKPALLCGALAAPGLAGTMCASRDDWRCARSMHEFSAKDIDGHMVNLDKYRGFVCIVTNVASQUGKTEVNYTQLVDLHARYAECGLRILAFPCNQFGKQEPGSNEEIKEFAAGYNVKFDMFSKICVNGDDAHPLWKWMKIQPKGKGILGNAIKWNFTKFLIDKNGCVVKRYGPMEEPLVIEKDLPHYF", "test": "Primary qHTS Assay for Inhibitors of Recombinant Selenoprotein Glutathione Peroxidase 4 (GPX4) (AID 1845192); note: nearly all actives have a fitted effect of over 65% in size", "conditions": "recombinant GPX4, GR-coupled NADPH fluorescence, 15 min; series mostly up to 27.8 µM", "outline": "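NADPH consumption, followed by fluorescence at 340/450 nm between 0 and 15 min, reports GPX4 activity via coupled glutathione reductase (100 nM). Enzyme 200 nM was pre-exposed to compound 30 min; 0.5 mM cumene hydroperoxide and 1 mM GSH served as substrates.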"}
{"smiles": "C/C=C/C(=O)OC1/C=C/C(O)C(OC(C)=O)CCC(=O)OC1C", "note": "(centres undefined)", "Potency": "inactive"}
{"smiles": "CCC(C)C(N)C(=O)NCCN1CCOCC1", "note": "(centres undefined)", "Potency": "inactive"}
{"smiles": "O=C(/C=C/c1ccc(O)c(O)c1)O[C@H]1[C@@H]2C=CO[C@@H](O[C@@H]3O[C@H](CO)[C@@H](O)[C@H](O)[C@H]3O)[C@@H]2[C@@]2(CO)O[C@@H]12", "Potency": "inactive"}
{"smiles": "COc1c(C)c(OCC=C(C)C)cc2c1COC2=O", "Potency": "inactive"}
{"smiles": "C=C1CC[C@H]2[C@@](C)(CCC(OC3OC(CO)C(O)C(O)C3O)[C@@]2(C)CO)C1C(=O)CC1=CCOC1=O", "note": "(some centres undefined)", "Potency": "inactive"}
{"smiles": "CC(=O)O[C@@H]1[C@@H](O)[C@H](C)O[C@@H](O[C@H]2[C@@H]3C=CO[C@@H](O[C@@H]4O[C@H](CO)[C@@H](O)[C@H](O)[C@H]4OC(C)=O)[C@@H]3[C@@]3(CO)O[C@@H]23)[C@@H]1OC(=O)/C=C/c1ccc(O)cc1", "Potency": "inactive"}
{"smiles": "COC(=O)c1[nH]c(=O)c2ccccc2c1-c1ccc[nH]1", "Potency": "inactive"}
{"smiles": "CC(C/C=C/C(C)(C)O)C1CCC(C)(O)C(O)C1", "note": "(centres undefined)", "Potency": "inactive"}
{"smiles": "COc1ccc(/C=C/C(N)=O)cc1OC", "Potency": "inactive"}
{"smiles": "COC(=O)C1(C)CCCC2(C)c3ccc(C(C)C)cc3C(O)C(O)C12", "note": "(centres undefined)", "Potency": "inactive"}
{"smiles": "CCCCNc1nc(N)c2[nH]c(=O)n(Cc3ccc(OCCN(C)C)nc3)c2n1", "Potency": "inactive"}
{"molecular_target": "Luciferin 4-monooxygenase (Photinus pyralis) (UniProt P08659)", "test": "Primary firefly luciferase (FLuc) qHTS assay for identification of artifact compounds. (AID 1845220); note: nearly all actives have a fitted effect of over 60% in size; note: potency is the fitted concentration of half-maximal effect", "conditions": "purified firefly luciferase, luminescence, 5 min; series mostly up to 54.1 µM", "outline": "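Cell-free, 1536-well qHTS. Buffer pH 7.6 with 0.01% Tween-20 and 0.05% BSA; 10 uM D-luciferin, 10 uM ATP; 10 nM P. pyralis luciferase; luminescence after 5 min.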"}
{"smiles": "C[C@@H]1O[C@@H](O[C@H]2[C@@H]3C=CO[C@@H](O[C@@H]4O[C@H](CO)[C@@H](O)[C@H](O)[C@H]4O)[C@@H]3[C@@]3(CO)O[C@@H]23)[C@H](O)[C@H](OC(=O)/C=C/c2ccc(O)cc2)[C@H]1OC(=O)/C=C/c1ccc(O)cc1", "Potency": "inactive"}
{"smiles": "CC1(C)CC[C@]2(C(=O)OC3OC(CO)C(O)C(O)C3O)CC[C@]3(C)C(=CCC4[C@@]5(C)C[C@@H](O)[C@H](OC6OC(C(=O)O)C(O)C(O)C6O)C(C)(C)C5CC[C@]43C)[C@@H]2C1", "note": "(some centres undefined)", "activity change, negative = inhibition": "-3.02% [at 11.6 µM]"}
{"smiles": "C=C1CCC2C(C)(C)CCC[C@]2(C)[C@H]1CC/C(C)=C/C(=O)O", "note": "(some centres undefined)", "Potency": "inactive"}
{"smiles": "C/C=C(/C)C(=O)OC1CC(C)(C)CC2C3=CCC4C5(C)CCC(OC6OC(C)C(OC7OC(C(=O)O)C(O)C(OC8OC(CO)C(O)C(O)C8OC8OC(CO)C(O)C(O)C8O)C7O)C(O)C6O)C(C)(C)C5CCC4(C)C3(C)C(OC(=O)/C=C/C=C/C=C/CCC)C(OC(C)=O)C12CO", "note": "(centres undefined)", "activity change, negative = inhibition": "1.89% [at 11.6 µM]"}
{"smiles": "COc1cc(/C=C/C(=O)OC[C@H]2O[C@@H](OC3CC(C)=C(C(=O)O)C(C)(C)C3)[C@H](O)[C@@H](O)[C@@H]2O)cc(OC)c1O", "note": "(some centres undefined)", "Potency": "inactive"}
{"smiles": "Oc1ccccc1-c1cc(-c2ccccc2F)[nH]n1", "Potency": "1690 nM (active)"}
{"smiles": "CSCC1OC(n2cnc3c(=O)[nH]cnc32)C(O)C1O", "note": "(centres undefined)", "Potency": "inactive"}
{"smiles": "C=C1C(O)CC2C(C(=O)O)=COC(O[C@@H]3O[C@H](COC(=O)c4ccc(O)cc4)[C@@H](O)[C@H](O)[C@H]3O)C12", "note": "(some centres undefined)", "Potency": "inactive"}
{"smiles": "C[C@@]1(C(=O)O)CCC[C@@]2(C)C3=CC[C@H]4C[C@@]3(CC[C@H]12)CC4(O)CO", "note": "(some centres undefined)", "Potency": "inactive"}
{"smiles": "CC1CC=C2C1CC1(O)C(=O)CC2(C)C1(C)CO", "note": "(centres undefined)", "Potency": "inactive"}
{"smiles": "COc1c2c(c(C)c3c1C(=O)OC3)OC1(C)CC(O)C34OC(O)(CCC3(C)C1C2)OC4(C)C", "note": "(centres undefined)", "Potency": "inactive"}
{"smiles": "CC(C)=CC[C@H]1O[C@]2(O)C([C@H]3CCC4[C@@]5(C)CC[C@H](O[C@@H]6O[C@H](CO)[C@H](O)[C@H](O[C@@H]7O[C@H](CO)[C@@H](O)[C@H](O)[C@H]7O)[C@H]6O[C@@H]6O[C@@H](C)[C@H](O)[C@@H](O)[C@H]6O)C(C)(C)C5CC[C@@]4(C)[C@]3(C)[C@H]2O)[C@@]1(C)O", "note": "(some centres undefined)", "activity change, negative = inhibition": "0.583% [at 11.6 µM]"}
{"smiles": "O=[N+]([O-])c1cc(Cl)ccc1S(=O)(=O)N1CCN(Cc2ccccc2)CC1", "Potency": "inactive"}
{"smiles": "C=CC(C)(O)CC/C=C(\\C)C1CC=C(C)C(=O)O1", "note": "(centres undefined)", "Potency": "inactive"}
{"smiles": "CC1=C2CC(C)(C)CC2C(O)C2=C(C1)C(=O)OC2O", "note": "(centres undefined)", "Potency": "inactive"}
{"smiles": "C=C1CC2C(C)(CCC(=O)O)C(C(C)(C)O)CCC2(C)C2(C(=O)OC)C(=O)C(C)(O)C(=O)C12C", "note": "(centres undefined)", "Potency": "inactive"}
{"smiles": "COc1ccc(/C=C/C(=O)O[C@@H]2[C@@H](O)[C@@H](O)[C@H](O[C@H]3[C@@H]4C=CO[C@@H](O[C@@H]5O[C@H](CO)[C@@H](O)[C@H](O)[C@H]5O)[C@@H]4[C@@]4(CO)O[C@@H]34)O[C@H]2C)cc1", "Potency": "inactive"}
{"smiles": "CC(=O)NC1C(OC2CCC3(C)C(CCC4(C)C3CC=C3C5CC(C)(C)CCC5(C(=O)O)C(O)CC34C)C2(C)C)OC(CO)C(O)C1O", "note": "(centres undefined)", "Potency": "inactive"}
